Measurements reported in ChEMBL document CHEMBL4513151, “CO-ADD screening of Institut Català d'Investigació Química (Spain) compounds”.
Where “and” joins values, the source holds several entries; their conditions need not be identical. Equal entries are not always repeated. Measured potencies and affinities stand elsewhere.

Tested on: Staphylococcus aureus
Conditions: Concentration 32 ug.mL-1; ASSAY_TEST Inhibition of Bacterial Growth; detection method Absorption (OD600); MEDIA CAMHB; plate type 384well; NBS; CORNING #3640; time 18 hr

First: C=C1CC(C(=O)OC)(C(=O)OC)C[C@@H]1[C@H](c1ccccc1)n1ccc2ccc(Cl)cc21
Second: C=C1CC(C(=O)OC)(C(=O)OC)C[C@@H]1[C@H](c1ccccc1)n1ccc2ccccc21
The Inhibition of the first is lower: 17.85% for the first, 19.16% for the second.

Going from `C[C@]12CC[C@@](c3ccc4ccccc4c3)(O1)[C@H]1C=C[C@H](OC(=O)c3ccccc3)[C@H]12` to `C[C@]12CC[C@@](C)(O1)[C@H]1C=C[C@H](OC(=O)c3ccccc3)[C@H]12`, the Inhibition rises from 16.21% to 17.97%.

Going from `C=C1CC(C(=O)OC)(C(=O)OC)C[C@@H]1[C@@H](NS(=O)(=O)c1ccc(C)cc1)c1ccccc1` to `C=C1CC(COC)(COC)C[C@@H]1[C@@H](Nc1ccc(Br)cc1)c1ccccc1`, the Inhibition falls from 21% to 4.73%.

First: C=C1CC2(COC(C)(C)OC2)C[C@@H]1[C@@H](Nc1ccc(Br)cc1)c1ccccc1
Second: C=C1CC(COCc2ccc(OC)cc2)(COCc2ccc(OC)cc2)C[C@@H]1[C@@H](Nc1ccc(Br)cc1)c1ccccc1
The Inhibition of the first is higher: 25.91% for the first, -1.38% for the second.

Compared with `C[C@]12CC[C@@H](O1)[C@H]1C=C[C@H](OC(=O)c3ccccc3)[C@H]12`, `C[C@]12CC[C@@](C3CCCC3)(O1)[C@H]1C=C[C@H](OC(=O)c3ccccc3)[C@H]12` is higher in Inhibition: 21.38% for the first, 23.21% for the second.

In the case of `C[C@@H]1CC(=O)C=C2C(=O)[C@@H]3[C@@H](C3(C)C)[C@]21C`, the Inhibition is reported as 24.26%.

Same assay, conditions: Concentration 32 ug.mL-1; ASSAY_TEST Inhibition of Bacterial Growth; detection method Absorption (OD600); MEDIA CAMHB; plate type 384well; NBS; CORNING #3640; time 18 hr, 32 ug/mL

For `C[C@]12CC[C@@](c3ccc(C(F)(F)F)cc3)(O1)[C@H]1C=C[C@H](OC(=O)c3ccccc3)[C@H]12`, the Inhibition was 20.36% and 17.47%.
For `C[C@]12CC[C@@](C3CC3)(O1)[C@H]1C=C[C@H](OC(=O)c3ccccc3)[C@H]12`, the Inhibition was 14.3% and 9.5%.
For `C[C@]12CC[C@@](c3ccccc3)(O1)[C@H]1C=C[C@H](OC(=O)c3ccccc3)[C@H]12`, the Inhibition was 15.6% and 15.32%.

Tested on: Escherichia coli
Conditions: Concentration 32 ug.mL-1; ASSAY_TEST Inhibition of Bacterial Growth; detection method Absorption (OD600); MEDIA CAMHB; plate type 384well; NBS; CORNING #3640; time 18 hr

First: C=C1CC(C(=O)OC)(C(=O)OC)C[C@@H]1[C@H](c1ccccc1)n1ccc2ccc(Cl)cc21
Second: C=C1CC(C(=O)OC)(C(=O)OC)C[C@@H]1[C@H](c1ccccc1)n1ccc2ccccc21
The Inhibition of the first is lower: 1.22% for the first, 2.95% for the second.

Compared with `C[C@]12CC[C@@](c3ccc4ccccc4c3)(O1)[C@H]1C=C[C@H](OC(=O)c3ccccc3)[C@H]12`, `C[C@]12CC[C@@](C)(O1)[C@H]1C=C[C@H](OC(=O)c3ccccc3)[C@H]12` is higher in Inhibition: -2.58% for the first, 0.47% for the second.

Compared with `C=C1CC(C(=O)OC)(C(=O)OC)C[C@@H]1[C@@H](NS(=O)(=O)c1ccc(C)cc1)c1ccccc1`, `C=C1CC(COC)(COC)C[C@@H]1[C@@H](Nc1ccc(Br)cc1)c1ccccc1` is lower in Inhibition: -0.02% for the first, -1.74% for the second.

First: C=C1CC2(COC(C)(C)OC2)C[C@@H]1[C@@H](Nc1ccc(Br)cc1)c1ccccc1
Second: C=C1CC(COCc2ccc(OC)cc2)(COCc2ccc(OC)cc2)C[C@@H]1[C@@H](Nc1ccc(Br)cc1)c1ccccc1
The Inhibition of the first is higher: 2.09% for the first, -13.28% for the second.

First: C[C@]12CC[C@@H](O1)[C@H]1C=C[C@H](OC(=O)c3ccccc3)[C@H]12
Second: C[C@]12CC[C@@](C3CCCC3)(O1)[C@H]1C=C[C@H](OC(=O)c3ccccc3)[C@H]12
The Inhibition of the first is lower: 2.42% for the first, 7.38% for the second.

`C[C@@H]1CC(=O)C=C2C(=O)[C@@H]3[C@@H](C3(C)C)[C@]21C` showed an Inhibition of 3.69%.

Same assay, conditions: Concentration 32 ug.mL-1; ASSAY_TEST Inhibition of Bacterial Growth; detection method Absorption (OD600); MEDIA CAMHB; plate type 384well; NBS; CORNING #3640; time 18 hr, 32 ug/mL

`C[C@]12CC[C@@](c3ccc(C(F)(F)F)cc3)(O1)[C@H]1C=C[C@H](OC(=O)c3ccccc3)[C@H]12` was tested, and the Inhibition was 2.03% and 5%.
For `C[C@]12CC[C@@](C3CC3)(O1)[C@H]1C=C[C@H](OC(=O)c3ccccc3)[C@H]12`, the Inhibition was -1.08% and -3.45%.
For `C[C@]12CC[C@@](c3ccccc3)(O1)[C@H]1C=C[C@H](OC(=O)c3ccccc3)[C@H]12`, the Inhibition was -5.43% and -1.36%.
